According to the supplement of paper PMC3334620:
Whole data set: some 33,000 sequences, median “E-score (-0.5 to 0.5)” near -0.035, cut for the highest 2% near 0.34. Many of the other results were omitted from the sample, so the highest values are more common in it than they were.

Target: T1, Mot3 (UniProt P54785)
T1 sequence: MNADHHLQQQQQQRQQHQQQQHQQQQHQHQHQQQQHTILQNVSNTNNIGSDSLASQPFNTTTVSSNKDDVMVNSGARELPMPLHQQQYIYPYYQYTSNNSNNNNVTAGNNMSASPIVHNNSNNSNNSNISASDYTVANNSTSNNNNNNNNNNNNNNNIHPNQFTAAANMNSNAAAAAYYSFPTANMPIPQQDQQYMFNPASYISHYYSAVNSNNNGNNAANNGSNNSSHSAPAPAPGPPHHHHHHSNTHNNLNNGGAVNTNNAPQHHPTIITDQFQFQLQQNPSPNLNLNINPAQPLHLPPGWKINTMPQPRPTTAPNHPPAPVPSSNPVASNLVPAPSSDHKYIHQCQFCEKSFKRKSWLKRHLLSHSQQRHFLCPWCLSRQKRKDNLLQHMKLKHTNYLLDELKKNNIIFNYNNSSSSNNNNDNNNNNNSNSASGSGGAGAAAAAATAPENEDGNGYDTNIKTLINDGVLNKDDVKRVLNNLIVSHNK
Test: PBM E-score (8-mer binding enrichment) (E-score (-0.5 to 0.5)); higher = stronger / more preferred TF binding
Conditions: protein concentration: 200 nM; construct: GST-full length
Outline: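 PURExpress in vitro transcription/translation supplied GST-tagged yeast transcription factors, either full-length or DNA-binding domain. Applied at about 100-200 nM to universal all-10-mer Agilent arrays double-stranded by primer extension, the bound protein was detected with fluorescent anti-GST. E-scores, modified Wilcoxon-Mann-Whitney statistics, were given by the Universal PBM Analysis Suite to ungapped eight-base words pooled with their reverse complements after masliner normalisation.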

Row | Sequence | PBM E-score
1 | ATGTAGGC | 0.361
2 | CTTCAAGC | -0.0397
3 | CACAGGGG | 0.118
4 | CAACATGG | 0.337
5 | ACACGCGA | 0.292
6 | GCCCTTAC | -0.0326
7 | GGCGTGCA | -0.243
8 | AGTTAGAT | 0.0673
9 | GAAGGCTA | 0.0397
10 | CAGGTATC | 0.056
11 | CATGTCGG | 0.222
12 | ATGTAGAA | 0.359
13 | GTGTAAAA | 0.377
14 | CCGGTGCG | -0.0852
15 | CTGGCACC | -0.232
16 | GTCTCATA | -0.0702
17 | AGGAACGC | 0.451
18 | AAGAGGCT | -0.222
19 | AACACAAA | 0.22
20 | TCAACACA | 0.353
21 | CGCCTTAA | 0.323
22 | CTTTACAA | 0.326
23 | CGTGTTAA | 0.418
24 | GGTGCCTA | 0.492
25 | GGGTAAAA | 0.112

Row | Sequence | PBM E-score
26 | ATTTAACG | 0.247
27 | AAGTTAAA | 0.219
28 | CAACTGAA | 0.0709
29 | CGGCAACA | 0.0868
30 | CGCGCGTC | 0.0273
31 | TCTGGTCA | -0.0723
32 | CAAAGCCC | -0.0136
33 | GCACAACA | 0.35
34 | CGTAAAAA | 0.258
35 | TACATGGA | 0.346
36 | CGCAGGCC | 0.123
37 | CTCGTGTC | 0.184
38 | GCCCTAGC | -0.184
39 | AGGAGTAC | 0.171
40 | AGTTACGA | 0.138
41 | TATAGGAA | 0.412
42 | GCATTAGA | -0.0607
43 | GGTAGGCA | 0.473
44 | TCTTTACA | 0.389
45 | TAGAGGCA | 0.389
46 | AAAAGGAT | 0.157
47 | CCGTTGTA | 0.125
48 | CGGCAACG | -0.0123
49 | CTTACAAA | 0.15
50 | GTCTCGCA | -0.238

Row | Sequence | PBM E-score
51 | ACATGAAT | 0.294
52 | AGCAAGGA | -0.0799
53 | ACCGTGCC | 0.336
54 | ACGTGTCA | 0.342
55 | TACATATA | 0.317
56 | GGCACGAC | 0.36
57 | AGGGTAGG | 0.0464
58 | AGATGTAA | 0.272
59 | GTACCCAC | 0.0626
60 | CAGGCAGA | 0.0294
61 | CTAACTCC | -0.141
62 | ATCCGGTG | 0.0537
63 | ATAGGGAT | 0.0533
64 | CCTATTGA | 0.124
65 | GTCAGGAA | 0.277
66 | CCTGCAAC | 0.144
67 | ATTCCTAA | 0.105
68 | TATGGCAA | -0.0849
69 | GACACGAC | 0.31
70 | GGCGTGAC | 0.017
71 | CACCTCCA | -0.138
72 | GTAATCCA | 0.225
73 | CGGCAAAG | -0.226
74 | CCTAGGCA | 0.459
75 | CGGAAATC | -0.109

Row | Sequence | PBM E-score
76 | ACCAAATC | -0.166
77 | TCGTAGAA | 0.0868
78 | GTTACGCA | 0.207
79 | AGGCAAAG | 0.472
80 | CCTTTGAC | 0.125
81 | ACCTCGCA | -0.0135
82 | CGTGTACA | 0.388
83 | AAATGTAA | 0.346
84 | CTGCCTGC | 0.336
85 | AGGAACTG | 0.413
86 | AATTGCGC | 0.0861
87 | AGAGGCAA | 0.409
88 | AATAGCCA | -0.0713
89 | AATTACAT | 0.419
90 | GTTACACA | 0.357
91 | CCAAGAGA | -0.0138
92 | ACCTGCGA | 0.0659
93 | CACGGTCA | 0.212
94 | GCAGGATA | -0.121
95 | TAAGGAGA | -0.0944
96 | AGGGTCAA | -0.0327
97 | AGCGACTC | -0.134
98 | AATTTTAT | 0.0903
99 | TCTGTACA | 0.235
100 | ACCCTTTG | -0.147

Row | Sequence | PBM E-score
101 | AGTTCCGG | -0.359
102 | GCAAGGCA | 0.469
103 | ATAAGTTA | 0.213
104 | ACCAGGCA | 0.446
105 | AAGTTCCT | 0.341
106 | GCTACCTA | 0.0719
107 | GTTAGGTA | 0.26
108 | GCTGCCTA | 0.282
109 | TGGTGTAA | 0.186
110 | ACACGGGC | 0.259
111 | GCAGGCGA | 0.123
112 | TAGAGGGA | -0.0707
113 | GGTAGGTA | 0.269
114 | AGGAGGCC | -0.263
115 | CGGAACTC | -0.29
116 | AACGTTAT | 0.123
117 | CTGGCCCC | -0.215
118 | AGAAGGTG | -0.0242
119 | CGCTAAAG | -0.0919
120 | TAGCCAGA | -0.0655
121 | AACATGCA | 0.324
122 | CTCAAGAC | -0.131
123 | ATTGCCGA | -0.0541
124 | GGGTTCTA | -0.176
125 | ATGCTATG | 0.19

Row | Sequence | PBM E-score
126 | AAAGGCTC | 0.354
127 | GTTTCATA | -0.0759
128 | AAAATACA | 0.298
129 | GGAAACGA | 0.0799
130 | CAGGGACG | 0.0493
131 | ATGCGTGG | -0.214
132 | CGTGTAAG | 0.38
133 | GTAGGCCA | 0.00764
134 | CGCACGAC | -0.0534
135 | ATACATAC | 0.28
136 | CAAGGAAA | 0.317
137 | GTAAGGTA | 0.321
138 | TAGGTATA | -0.0008
139 | AGATGTAT | 0.133
140 | AAAAGGAG | 0.0569
141 | CTCTACCA | -0.192
142 | AGTTCAGC | -0.141
143 | GAGGCAAC | 0.435
144 | GTAATTAC | 0.378
145 | GCTTGGCA | -0.105
146 | AAGGCATG | 0.303
147 | CACGCTGG | -0.0203
148 | AAGTGTAG | 0.158
149 | AACATGTT | 0.387
150 | ATAAGGAA | 0.299

Row | Sequence | PBM E-score
151 | AACTAGAT | 0.138
152 | ATGTGTAC | 0.285
153 | GATTGAAC | 0.142
154 | CCCTGGTC | -0.315
155 | CTAGGAAC | 0.372
156 | TTACCTAA | 0.285
157 | GAAGGCCA | -0.0342
158 | AGTTCGCG | -0.0658
159 | CTAGATAC | -0.0863
160 | CATGTACG | 0.239
161 | CACGTGTA | 0.383
162 | CTACACGA | 0.377
163 | ATGTGTTA | 0.316
164 | ATGAGGCG | -0.119
165 | GACCTGAA | -0.107
166 | ACAGGCGC | 0.371
167 | CACTTTGG | -0.0925
168 | ATGCGTAA | 0.32
169 | CTGCAACA | 0.0762
170 | AGGCATCG | 0.404
171 | GAAGGCGA | -0.0248
172 | AAGAACGC | 0.0817
173 | GCACAGCA | 0.144
174 | AAGACCTG | -0.079
